# Reference: PubChem BioAssay (NCATS)
# Results filed as inconclusive are left out. Values without a mark were called inactive. Calls of active or inactive are those of the source. The call rests on the fitted dose curve; in most records, active means well fitted inhibition curve with a large enough effect; inconclusive means small, poorly fitted or top-dose-only effect; inactive means flat fitted curve, though single readings scatter.
# Tested on: TAB113
# Assay: qHTS profiling for inhibitors of Plasmodium falciparum proliferation (AID 504749); further: nearly all actives have a fitted effect of over 60% in size;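 on activity, negative = inhibition: 0% = DMSO vehicle and full inhibition = artemisinin control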
# Details: P. falciparum in erythrocytes, SYBR Green DNA, 72 h; series mostly up to 28.7 µM; activity, negative = inhibition: at the top concentration
# Procedure, shortened: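 Parasite proliferation within erythrocytes, 72 h exposure. Endpoint: SYBR Green I fluorescence after overnight lysis at room temperature. Controls: 0.29 uM artemisinin, DMSO.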
# Potency means the concentration at half of the fitted maximal effect.
Structure (SMILES),"activity, negative = inhibition",Potency
CC(=O)Oc1ccc(C2(c3ccc(OC(C)=O)cc3)C(=O)Nc3ccccc32)cc1,12.3%,
CNCCCC1c2ccccc2C=Cc2ccccc21,-29% [at 12.8 µM],
O=C1NC(=O)[C@@]2(CCOc3ccc(F)cc32)N1,12.8%,
CC(=O)c1ccc2c(c1)N(CCCN(C)C)c1ccccc1S2,-7.99% [at 12.8 µM],
CCCCN(CCCC)CC(O)c1cc(Cl)cc2c1-c1ccc(Cl)cc1/C2=C/c1ccc(Cl)cc1 (stereo not drawn),,0.0056 µM (active)
CC(CN1c2ccccc2Sc2ccccc21)N(C)C (stereo not drawn),4.93%,
NC(=O)NNc1ccccc1,,inactive
C=Cc1c(C)c2cc3[nH]c(cc4nc(cc5nc(cc1[nH]2)C(C)=C5CCC(=O)O)C(CCC(=O)O)=C4C)c(C)c3C=C,-4.84%,
CCN(CC)CCNC(=O)c1c(C)[nH]c(/C=C2\C(=O)Nc3ccc(F)cc32)c1C,,10 µM (active)
CCN(CC)CCSC(=O)C(c1ccccc1)c1ccccc1,,inactive
OCc1cc(C(O)CNCCCCCCOCCCCc2ccccc2)ccc1O (stereo not drawn),-22.9%,
Cc1c(O)cccc1C(=O)N[C@@H](CSc1ccccc1)[C@H](O)CN1C[C@H]2CCCC[C@H]2C[C@H]1C(=O)NC(C)(C)C,,12.6 µM (active)
C[C@](N)(Cc1ccc(O)cc1)C(=O)O,3.24%,
CC1=C(CC(=O)O)c2cc(F)ccc2/C1=C\c1ccc(S(C)=O)cc1 (stereo not drawn),-10.4%,
CN1CCCCC1CCN1c2ccccc2Sc2ccc(S(C)=O)cc21 (stereo not drawn),-28%,
CC1=C(/C=C/C(C)=C/C=C/C(C)=C/C(=O)O)C(C)(C)CCC1,-17.4%,
COC(=O)C1=C(C)NC(C)=C(C(=O)OC)C1c1ccccc1[N+](=O)[O-],-13.2%,
CSc1ccc2c(c1)N(CCC1CCCCN1C)c1ccccc1S2 (stereo not drawn),,10 µM (active)
